# About 83,000 compounds went through this panel and 20% of them were active in at least one assay; those are over-represented in the sample as a whole.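 Activity criterion: percent growth below 10, measured after cells in 96-well plates were exposed to a single compound concentration for 48 hours.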 Values without a mark were called inactive. The source made the active and inactive calls.
# Tests used:
# Experiment in all cases: NCI-60 one-dose screen, 48 h (100 = growth as untreated, 0 = no growth, -100 = all killed)
# Settings in all cases: 10 µM unless noted
# HCT-15 colon = test system: HCT-15 colon
# HT29 colon = test system: HT29 colon
# SNB-75 CNS = test system: SNB-75 CNS
# SNB-19 CNS = test system: SNB-19 CNS
# U251 CNS = test system: U251 CNS
# PC-3 prostate = test system: PC-3 prostate
# SK-MEL-5 melanoma = test system: SK-MEL-5 melanoma
# UACC-62 melanoma = test system: UACC-62 melanoma
# LOX IMVI melanoma = test system: LOX IMVI melanoma
# SK-MEL-28 melanoma = test system: SK-MEL-28 melanoma
# SK-MEL-2 melanoma = test system: SK-MEL-2 melanoma
# EKVX NSCLC = test system: EKVX NSCLC
# SN12C renal = test system: SN12C renal
# UO-31 renal = test system: UO-31 renal
# TK-10 renal = test system: TK-10 renal
# ACHN renal = test system: ACHN renal
# CAKI-1 renal = test system: CAKI-1 renal
# A498 renal = test system: A498 renal
# CCRF-CEM leukemia = test system: CCRF-CEM leukemia
# MOLT-4 leukemia = test system: MOLT-4 leukemia
Compound,growth (HCT-15 colon),growth (HT29 colon),growth (SNB-75 CNS),growth (SNB-19 CNS),growth (U251 CNS),growth (PC-3 prostate),growth (SK-MEL-5 melanoma),growth (UACC-62 melanoma),growth (LOX IMVI melanoma),growth (SK-MEL-28 melanoma),growth (SK-MEL-2 melanoma),growth (EKVX NSCLC),growth (SN12C renal),growth (UO-31 renal),growth (TK-10 renal),growth (ACHN renal),growth (CAKI-1 renal),growth (A498 renal),growth (CCRF-CEM leukemia),growth (MOLT-4 leukemia)
CCOC(=O)CC(c1ccccc1)C(C#N)c1ccccc1 (stereo not given),103%,103%,82.1%,111%,97.6%,89.5%,98.7%,97.3%,103%,95.5%,106%,87.5%,109%,84%,101%,103%,87.1%,91.3%,98.9%,88.8%
Oc1ccc(N=Nc2nccs2)c(O)c1,28.6%,51.5%,92.7%,90.8%,41.1%,55.2%,87.9%,44.3%,40%,118%,97.7%,41.4%,73.7%,39.2%,60.3%,30.3%,25.9%,225%,19.5%,11.8%
C#C[C@]1(O)CC[C@H]2[C@@H]3CC=C4c5nc(Nc6ccc(OC)cc6OC)sc5CC[C@]4(C)[C@H]3CC[C@@]21C,-39.1% (active),-12.8% (active),-53.6% (active),31.2%,-2.51% (active),-3.17% (active),-92.2% (active),-36.8% (active),-78.3% (active),-49.1% (active),-10.1% (active),24.7%,37.6%,13.2%,51.3%,32.6%,26.4%,-56% (active),16.9%,4.56% (active)
Cc1ccc(NC(=O)N[C@@H](Cc2cc(F)cc(F)c2)C(=O)N[C@@H]2C(=O)N3CCC[C@H]3C(=O)N3CCOC[C@H]3C(=O)N[C@@H](C)C(=O)N3C[C@H](C)C[C@H]3C(=O)O[C@H]2C)cc1,32.9%,32.4%,16.9%,21.5%,27.1%,19.1%,10.6%,26.3%,38.3%,42.3%,40.7%,30.6%,18.4%,28.4%,60.7%,29.7%,16.5%,-3.1% (active),58.3%,41%
CSc1nc(N)c(N=Nc2ccc(S(=O)(=O)Nc3nnc(C)s3)cc2)c(=O)[nH]1,109%,104%,107%,103%,119%,97.5%,104%,94.3%,118%,108%,113%,155%,92.1%,76.9%,108%,102%,139%,97.7%,128%,106%
N#C/C(C(=O)c1ccccc1)=C1/C(=O)Nc2ccccc21,106%,102%,66.9%,98.8%,103%,97.6%,95.6%,94.6%,104%,113%,106%,99.4%,93.1%,73.4%,118%,98%,78.8%,89%,103%,90.4%
Nc1nnc(CSc2nnc3n(Cc4ccccc4)c(=O)c4c5c(sc4n23)CCCC5)s1,90.4%,102%,98.7%,100%,93.2%,90.6%,105%,82.1%,86%,122%,109%,93.2%,91.9%,84.6%,113%,94.9%,10%,103%,69.1%,71.1%
COc1ccc2[nH]c(C(=O)N3CCN(C(=O)OCc4ccc5c(Br)cc(Br)c(O)c5n4)CC3)cc2c1,-72.2% (active),-68.5% (active),-98.5% (active),-93.1% (active),-95.7% (active),-87.9% (active),-99% (active),-95.5% (active),-91.2% (active),-98.1% (active),-89.5% (active),-76% (active),-86.8% (active),-100% (active),-99.5% (active),-100% (active),-96% (active),-97% (active),-11.8% (active),-22.3% (active)
CN(Cc1cccc(C(F)(F)F)c1)C(=O)[C@@H](CC(=O)N1CCC(N2CCCCC2)CC1)N1C(=O)[C@@H](N2C(=O)OC[C@@H]2c2ccccc2)[C@H]1/C=C/c1ccccc1,94.1%,86.6%,81.3%,81%,67.1%,67.1%,34.5%,96.2%,69.2%,93.3%,100%,89.9%,82.6%,83.4%,93.6%,100%,91.9%,63%,90.6%,58.3%
CCOC(=O)c1nn(C2CCCCO2)c2ccc(NC(=O)CN3CCCC3)cc12 (stereo not given),106%,111%,79%,95.8%,94.8%,107%,103%,98.5%,97.3%,105%,107%,95.8%,98.9%,84.4%,103%,101%,91.5%,78.9%,108%,99.3%
OC(c1ccc(Cl)cc1)(c1ccc(Cl)cc1)C(O)(c1ccc(Cl)cc1)c1ccc(Cl)cc1,33.8%,24%,27.8%,40.5%,46.6%,33.5%,71.7%,50.8%,11.2%,73.7%,68.4%,49%,29.8%,25.7%,29.1%,61.8%,46.8%,64.4%,32.8%,22.7%
Cc1cccc(/C=C2\N=C(c3ccccc3)N(c3ccc(S(N)(=O)=O)cc3)C2=O)c1,91.8%,86.1%,49.9%,80.1%,95.1%,92.9%,88.5%,92.8%,99%,101%,102%,92.1%,91.8%,99.9%,98.5%,86.5%,86.2%,101%,99.9%,90.3%
O=C(Nc1cccc(C2=NCCN2)c1)c1cccc(C(=O)Nc2cccc(C3=NCCN3)c2)c1,97.6%,110%,86.2%,98%,101%,99%,99.1%,94.3%,91.4%,102%,103%,88.6%,95.7%,84.5%,89.3%,101%,92.6%,111%,104%,100%
CCNC(=O)N1CCc2c(Cl)c3c(c(OC)c2[C@@H]1[C@H]1OCc2c1ccc(OC)c2OC)OCCO3,26.5%,13.3%,1.79% (active),30.8%,26.1%,20.8%,11.4%,22.2%,27.5%,54.3%,22.8%,48.7%,38.1%,34.2%,47.7%,31.5%,24.3%,-20.6% (active),12.3%,30.8%
Nc1nc(Nc2ccccc2)c2ncn(Cc3cc4c(cc3Br)OCO4)c2n1,6.74% (active),-34% (active),18.8%,17.3%,3.29% (active),16.2%,-6.17% (active),33.6%,12.9%,52%,36.9%,44.7%,7.96% (active),40.3%,35.1%,16.9%,18.2%,-3.53% (active),11.2%,10.4%

# From PubChem BioAssay (NCI)
